Several values for one entry are separate records, joined by “and”; a condition that tells them apart may be missing. Identical values can stand only once. Counter-ions that a name gives are not always drawn.
Legend:
Test in all cases: cell viability relative to vehicle control; higher = less cytotoxic
Details in all cases: 10 µM
[1] = tested on: K562
Summary of the method: (§1)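 Mutant clones made by CRISPR editing and their isogenic wild-type counterparts, from four leukaemia lines, were exposed to a single 10 µM dose of each library compound for 48 h. The supernatant was then removed and CellTiter-Glo luminescence was read. Viability was reported as percent of the on-plate vehicle control.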

[2] = tested on: MARIMO
Summary of the method: as §1

[3] = tested on: MOLM14
Summary of the method: as §1

[4] = tested on: OCI-AML2
Summary of the method: as §1

SMILES	cell viability ([1]; SRSF2 genotype: SRSF2 P95H/wt)	cell viability ([1]; SRSF2 genotype: SRSF2 wt/wt) [%]	cell viability ([2]; SRSF2 genotype: SRSF2 P95H/wt) [%]	cell viability ([2]; SRSF2 genotype: SRSF2 wt/wt) [%]	cell viability ([3]; SRSF2 genotype: SRSF2 P95H/wt) [%]	cell viability ([3]; SRSF2 genotype: SRSF2 wt/wt) [%]	cell viability ([4]; SRSF2 genotype: P95H/wt) [%]	cell viability ([4]; SRSF2 genotype: wt/wt) [%]
CN1C(=O)[C@@H](NC(=O)c2n[nH]c(Cc3ccccc3)n2)COc2ccccc21	97.3% and 106%	103	103	105	103	106	106	106
CCOc1cc2ncc(C#N)c(Nc3ccc(OCc4ccccn4)c(Cl)c3)c2cc1NC(=O)/C=C/CN(C)C [Neratinib (HKI-272)]	68.5% and 66.3%	62.6	42.1	41.8	54.1	53.4	13.3	36.9
OC[C@@H](O)CN1CCN(c2ccccc2)CC1 [Levodropropizine]	90.9% and 91%	83.9	85.1	96.5	92.5	91.6	94.5	96
C[C@@H]1CC[C@@]2(OC1)O[C@H]1C[C@H]3[C@@H]4CC=C5C[C@@H](O[C@@H]6O[C@H](CO)[C@@H](O)[C@H](O)[C@H]6O)CC[C@]5(C)[C@H]4CC[C@]3(C)[C@H]1[C@@H]2C [Trillin]	87.5% and 97.2%	94	76.7	78.7	84.5	93.2	88.3	98.5
O=C(O)Cc1cccc2ccccc12 [1-Naphthaleneacetic acid]	98% and 100%	98.1	95.7	98.3	106	97.5	104	97.4
COc1ccc(-n2c(C)c([N+](=O)[O-])c3ccc(O)cc32)cc1	97.5% and 95.4%	94	99.2	108	93.6	98.2	73.1	80.2
CC(C)C[C@H](NC(=O)CNC(=O)c1cc(Cl)ccc1Cl)B1OC(=O)CC(CC(=O)O)(C(=O)O)O1 (stereo partly drawn) [Ixazomib Citrate (MLN9708)]	2.32% and 2.83%	4.01	0.72	2.45	0.35	0.36	0.42	1.49
CCC(C)(Oc1ccc(C2(c3ccc(OC(C)(CC)C(=O)O)cc3)CCCCC2)cc1)C(=O)O (stereo not drawn) [Clinofibrate]	95.4% and 93.2%	93.7	92.4	102	93.8	96.6	90.4	102
CC(=O)CCc1ccc(OC(C)=O)cc1 [Pherocon (4-(4-Acetoxyphenyl)-2-butanone)]	111% and 109%	119	103	107	109	108	119	116
COCC1=C(C(=O)OC(C)OC(=O)OC(C)C)N2C(=O)[C@@H](NC(=O)/C(=N\OC)c3csc(N)n3)[C@H]2SC1 (stereo partly drawn) [Cefpodoxime proxetil]	103% and 105%	92.6	91.9	100	90.4	95.7	90.3	94.9
C[C@@]1(CO)C[C@@H](O)C[C@@]2(C)[C@@H]3CC[C@](C)([C@@H](O)CO)C=C3CC[C@H]12 [Kirenol]	98.1% and 101%	97.7	89.3	96.2	107	104	94.6	101
Nc1ncnc2c1c(I)cn2C1OC(CO)C(O)C1O (stereo not drawn) [5-Iodotubercidin]	4.74% and 10.8%	6.66	12.2	5.58	0.78	0.42	2.92	13.1
CCCCC(CC)COC(=O)C=Cc1ccc(OC)cc1 (stereo not drawn) [Octinoxate]	106% and 102%	103	96.9	109	99.5	108	90.2	93.4
Clc1ccc(COC(Cn2ccnc2)c2ccc(Cl)cc2Cl)c(Cl)c1 (stereo not drawn) [Miconazole nitrate]	68.8% and 61.8%	67.2	70	76.1	57.4	64.3	66.2	63.4
COc1ccc(C=O)c(O)c1 [4-Methoxysalicylaldehyde]	97.5% and 89.5%	97.8	93.5	102	99.4	95.9	97	92
CCC(C)SSc1ncc[nH]1 (stereo not drawn)	14.2% and 15.1%	11.6	6.03	4.97	1.56	3.76	4.83	3.63
Cc1cc(C(=O)NOCCO)c(Nc2ccc(I)cc2F)n(C)c1=O	79.1% and 88%	84.6	43.3	36.3	43.5	28.7	39.4	42.9
CC12CCC(CC1)C(C)(C)O2 [Eucalyptol]	104% and 102%	104	101	101	104	101	102	103

SMILES	cell viability ([1]; SRSF2 genotype: SRSF2 P95H/wt)	cell viability ([1]; SRSF2 genotype: SRSF2 wt/wt) [%]	cell viability ([2]; SRSF2 genotype: SRSF2 P95H/wt) [%]	cell viability ([2]; SRSF2 genotype: SRSF2 wt/wt) [%]	cell viability ([3]; SRSF2 genotype: SRSF2 P95H/wt) [%]	cell viability ([3]; SRSF2 genotype: SRSF2 wt/wt) [%]	cell viability ([4]; SRSF2 genotype: P95H/wt) [%]	cell viability ([4]; SRSF2 genotype: wt/wt) [%]
Cc1cccc(Oc2cnc(=O)[nH]c2)c1	97.7% and 96%	99.4	94.2	97	100	97.4	103	101
COc1ccc(C2CNC(=O)C2)cc1OC1CCCC1 (stereo not drawn) [Rolipram]	92.9% and 98%	98.6	104	102	101	103	108	110
CCCS(=O)(=O)Nc1ccc(F)c(C(=O)c2c[nH]c3ncc(Cl)cc23)c1F	87.6% and 92.7%	94.9	72.2	88.4	81.4	88.1	99.2	105
Nc1nc(Cl)nc2c1ncn2[C@H]1C[C@H](O)[C@@H](CO)O1 [Cladribine]	94.3% and 104%	101	12.2	8.19	2.38	0.54	4.93	4.28
O=C(NCc1ccncc1)C12CC3CC(C1)CC(c1ccc(Cl)cc1)(C3)C2	73.1% and 84.6%	72.3	75.4	74.2	61	57.4	64.5	55.1
CN1CC[C@@H](c2c(O)cc(O)c3c(=O)cc(-c4ccccc4Cl)oc23)[C@@H]1CO	5.12% and 15.8%	7.55	7.83	3.59	2.24	0.71	1.64	13.3
COC(=O)N[C@H](C(=O)N[C@@H](Cc1ccccc1)[C@@H](O)CN(Cc1ccc(-c2ccccn2)cc1)NC(=O)[C@@H](NC(=O)OC)C(C)(C)C)C(C)(C)C [Atazanavir sulfate]	97.1% and 109%	102	93.5	118	103	104	94.5	97.3
CCOC(=O)[C@H](CCc1ccccc1)N[C@@H](C)C(=O)N1Cc2ccccc2C[C@H]1C(=O)O [Quinapril hydrochloride (Accupril)]	97.3% and 108%	106	102	106	104	103	107	104
CO/N=C(\C(=O)N[C@@H]1C(=O)N2C(C(=O)O)=CCS[C@H]12)c1csc(N)n1 [Ceftizoxime]	99.2% and 101%	110	96.1	98.9	104	103	111	98.5
CC#CC(=O)N1CC[C@@H](n2c(=O)n(-c3ccc(Oc4ccccc4)cc3)c3c(N)ncnc32)C1 [ONO-4059 (GS-4059) hydrochloride]	91% and 102%	95.7	97.2	107	91.4	95.8	91	88.9
O=S(=O)(Cl)c1ccc(-c2ccccc2)cc1 [Biphenyl-4-sulfonyl chloride]	109% and 104%	107	99	100	108	105	105	113
CC1(C)CCC2(C(=O)O)CCC3=C(CCC4C3(C)CCC3C4(C)CC(O)C(O)C3(C)C(=O)O)C2C1 (stereo not drawn) [Polygalic acid]	86.1% and 86.3%	82	89.8	92	87.7	87.9	83.1	95.3
O=C(O)c1ccc(NC(=O)[C@H](Cc2ccc(O)cc2)NC(=O)c2ccccc2)cc1 [bentiromide]	103% and 106%	106	112	111	95.6	104	110	96.2
CC(C)=CCC[C@](C)(O[C@@H]1O[C@H](CO)[C@@H](O)[C@H](O)[C@H]1O)[C@H]1CC[C@]2(C)[C@@H]1[C@H](O)C[C@@H]1[C@@]3(C)CC[C@H](O)C(C)(C)[C@@H]3CC[C@]12C [Ginsenoside CK]	82.7% and 78.2%	77	92.6	104	77.2	95	65.3	76.4
C=C[C@]1(C)C[C@@H](OC(=O)CSCCN(CC)CC)[C@]2(C)[C@H](C)CC[C@]3(CCC(=O)[C@H]32)[C@@H](C)[C@@H]1O [Tiamulin fumarate]	85.7% and 84.7%	89.8	93.4	91.3	94.2	93.7	88.6	96.6
CC(C)(C)c1cnc(CSc2cnc(NC(=O)C3CCNCC3)s2)o1	24.3% and 35.5%	27.3	9.12	4.42	3.75	0.63	4.54	18.1
CC(C)(C(=O)O)c1ccc(C(O)CCCN2CCC(C(O)(c3ccccc3)c3ccccc3)CC2)cc1 (stereo not drawn) [Fexofenadine HCl]	99.1% and 98.7%	101	95.9	103	100	101	94.1	110
CC(C)=CCC[C@](C)(O[C@@H]1O[C@H](CO)[C@@H](O)[C@H](O)[C@H]1O)[C@H]1CC[C@]2(C)[C@@H]1[C@H](O)C[C@@H]1[C@@]3(C)CC[C@H](O)C(C)(C)[C@@H]3[C@@H](O[C@@H]3O[C@H](CO)[C@@H](O)[C@H](O)[C@H]3O[C@@H]3O[C@@H](C)[C@H](O)[C@@H](O)[C@H]3O)C[C@]12C [Ginsenoside Re]	103% and 101%	101	99.2	105	101	106	97.4	107

— the supplement of paper PMC10981050
